Data from article PMC5700166.

Tests used:
Experiment in all cases: protein-binding microarray (PBM); PBM: ~300 nM protein, 6 mM HEPES pH 7.8, 80 mM KCl, 0.5 mM EDTA, 0.5 mM EGTA, 6% glycerol, 35 ng/ul poly-dIdC, 1% milk, 1 h, room temperature; Ap Aiptasia and Nv Nematostella (sea anemones) / Co Capsaspora / Aq Amphimedon (sponge) / Dm Drosophila / Hu human; RHD is the Rel homology domain; high values mean tight binding
Conditions in all cases: dsDNA, one strand shown
GST-Ap-NF-kB RHD = target: T1, GST-Ap-NF-kB RHD (Exaiptasia pallida (Aiptasia), UniProt A0A913YAJ5 2-422)
T1 sequence: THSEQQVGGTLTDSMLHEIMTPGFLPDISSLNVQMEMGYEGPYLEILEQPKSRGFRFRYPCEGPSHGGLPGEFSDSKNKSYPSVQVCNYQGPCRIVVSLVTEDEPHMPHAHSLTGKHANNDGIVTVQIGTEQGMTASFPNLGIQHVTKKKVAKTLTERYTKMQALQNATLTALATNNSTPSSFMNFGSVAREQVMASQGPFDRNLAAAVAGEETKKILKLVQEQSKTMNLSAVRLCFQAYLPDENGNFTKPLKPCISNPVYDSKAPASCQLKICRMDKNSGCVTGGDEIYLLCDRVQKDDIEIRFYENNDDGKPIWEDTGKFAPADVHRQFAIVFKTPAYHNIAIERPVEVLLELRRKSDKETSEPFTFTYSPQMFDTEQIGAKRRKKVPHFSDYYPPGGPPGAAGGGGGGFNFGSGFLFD

[1] = target: T2, GST-Nv-NF-kB (Cys allele) (Nematostella vectensis, UniProt E5G601 2-411)
T2 sequence: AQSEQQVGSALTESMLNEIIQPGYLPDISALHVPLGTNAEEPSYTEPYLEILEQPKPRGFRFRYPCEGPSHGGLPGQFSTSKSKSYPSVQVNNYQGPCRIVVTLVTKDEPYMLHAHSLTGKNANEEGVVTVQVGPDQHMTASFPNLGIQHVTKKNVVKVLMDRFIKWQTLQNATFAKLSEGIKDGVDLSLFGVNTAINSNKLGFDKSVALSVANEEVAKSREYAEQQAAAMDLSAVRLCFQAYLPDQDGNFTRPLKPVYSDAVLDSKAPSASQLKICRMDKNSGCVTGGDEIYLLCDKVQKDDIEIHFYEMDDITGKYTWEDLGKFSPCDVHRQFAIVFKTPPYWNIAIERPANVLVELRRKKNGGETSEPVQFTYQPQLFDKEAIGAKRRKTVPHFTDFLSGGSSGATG

GST-Dm-Relish = target: T3, GST-Dm-Relish (Drosophila melanogaster, UniProt Q94527 99-473)
T3 sequence: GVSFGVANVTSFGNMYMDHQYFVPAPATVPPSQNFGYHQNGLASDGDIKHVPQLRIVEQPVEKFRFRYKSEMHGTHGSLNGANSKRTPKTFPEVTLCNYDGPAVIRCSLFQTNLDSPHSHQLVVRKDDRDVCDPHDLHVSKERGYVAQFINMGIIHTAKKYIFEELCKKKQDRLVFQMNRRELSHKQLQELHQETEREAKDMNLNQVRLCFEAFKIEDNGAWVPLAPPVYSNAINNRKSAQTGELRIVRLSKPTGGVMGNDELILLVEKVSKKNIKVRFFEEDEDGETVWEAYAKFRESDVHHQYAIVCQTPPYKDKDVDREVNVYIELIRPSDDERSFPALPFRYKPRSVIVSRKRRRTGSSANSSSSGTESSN

GST-Aq-NF-kB = target: T4, GST-Aq-NF-kB (Amphimedon queenslandica, UniProt A9Y5G7 2-389)
T4 sequence: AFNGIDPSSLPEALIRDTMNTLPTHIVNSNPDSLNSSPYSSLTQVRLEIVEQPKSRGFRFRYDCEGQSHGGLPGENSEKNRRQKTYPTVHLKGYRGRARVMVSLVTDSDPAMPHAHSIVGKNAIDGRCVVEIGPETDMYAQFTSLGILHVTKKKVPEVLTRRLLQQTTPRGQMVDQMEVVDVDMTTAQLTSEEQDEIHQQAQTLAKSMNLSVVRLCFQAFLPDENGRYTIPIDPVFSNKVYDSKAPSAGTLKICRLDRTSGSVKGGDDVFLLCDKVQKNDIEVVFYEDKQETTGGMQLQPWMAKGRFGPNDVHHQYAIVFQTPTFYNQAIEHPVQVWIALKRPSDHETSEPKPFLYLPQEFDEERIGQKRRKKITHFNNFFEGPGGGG

| Sequence | binding signal (GST-Ap-NF-kB RHD) | binding signal [1] | binding signal (GST-Dm-Relish) | binding signal (GST-Aq-NF-kB) |
| --- | --- | --- | --- | --- |
| CCGATTAACATCAAGGGAAGCCCTGATGTTAATCGGGTCTTGATTCGCTTGACGCTGCTG | 2.12 z-score | 1.83 z-score | 7.5 z-score | 3.99 z-score |
| CCGATTAACATCAGGGAGTTCCATGATGTTAATCGGGTCTTGATTCGCTTGACGCTGCTG | 2.73 z-score | 3.31 z-score | 4.43 z-score | 4.38 z-score |
| CCGATTAACATCAGGGAAGCCCATGATGTTAATCGGGTCTTGATTCGCTTGACGCTGCTG | 1.18 z-score | 1.19 z-score | 8.29 z-score | 3.64 z-score |
| CCGATTAACATCAGGAAGTCCCATGATGTTAATCGGGTCTTGATTCGCTTGACGCTGCTG | 4.82 z-score | 5.32 z-score | 6.71 z-score | 4.99 z-score |
| CCGATTAACATCAAGGGTTTTCCTGATGTTAATCGGGTCTTGATTCGCTTGACGCTGCTG | 3.57 z-score | 3.39 z-score | 4.7 z-score | 5.2 z-score |
| CCGATTAACATCAAGGGCATTCCTGATGTTAATCGGGTCTTGATTCGCTTGACGCTGCTG | 1.84 z-score | 1 z-score | 2.4 z-score | 3.02 z-score |
| CCGATTAACATCAACAAAGTCCCTGATGTTAATCGGGTCTTGATTCGCTTGACGCTGCTG | 4.89 z-score | 5.37 z-score | 5.26 z-score | 4.25 z-score |
| CCGATTAACATCAGGATATACCCTGATGTTAATCGGGTCTTGATTCGCTTGACGCTGCTG | 2.02 z-score | 2.26 z-score | 2.67 z-score | 4.83 z-score |
| CCGATTAACATCAGGAACATCCCTGATGTTAATCGGGTCTTGATTCGCTTGACGCTGCTG | 1.46 z-score | 1.39 z-score | 1.9 z-score | 4.06 z-score |
| CCGATTAACATCAGGCAAGTCCCTGATGTTAATCGGGTCTTGATTCGCTTGACGCTGCTG | 3.63 z-score | 3.87 z-score | 2.41 z-score | 5.74 z-score |
| CCGATTAACATCAGGAGTTTACCTGATGTTAATCGGGTCTTGATTCGCTTGACGCTGCTG | 1.12 z-score | 1.18 z-score | 3.24 z-score | 2.87 z-score |
| CCGATTAACATCACGGGACATACTGATGTTAATCGGGTCTTGATTCGCTTGACGCTGCTG | 1.83 z-score | 1.3 z-score | 1.8 z-score | 2.17 z-score |
| CCGATTAACATCAGGACAGTCCCTGATGTTAATCGGGTCTTGATTCGCTTGACGCTGCTG | 4.92 z-score | 5.23 z-score | 3.04 z-score | 7.13 z-score |
| CCGATTAACATCAGGGATTCCACTGATGTTAATCGGGTCTTGATTCGCTTGACGCTGCTG | 2.72 z-score | 1.75 z-score | 6.88 z-score | 4.11 z-score |
| CCGATTAACATCACGGAAGTCCCTGATGTTAATCGGGTCTTGATTCGCTTGACGCTGCTG | 5.31 z-score | 5.39 z-score | 6.53 z-score | 5.41 z-score |
| CCGATTAACATCAGGAGGCCCCCTGATGTTAATCGGGTCTTGATTCGCTTGACGCTGCTG | 4.97 z-score | 2.51 z-score | 2.71 z-score | 5.1 z-score |
